Results as given in PubChem BioAssay AID1159580 (chemical genetic matrix, 2015).
About 2,000 (36%) of roughly 5,500 compounds were called active. Not shown: some 18% with an inconclusive outcome. Cut-off read from the data, not from the text of the source: active = normalized growth mostly below about 0.91 (no sharp cut-off); inconclusive = no clear call, values can overlap the other calls; inactive = mostly above about 0.92. This is one part of the list.

Assay: chemical genetic growth profiling, strain panel (AID 1159580);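 note: tested at 20 µM; growth read once vehicle control cultures reached saturation at 30 °C; 1 = growth at the plate median or of vehicle wells; lower values mean less growth of the strain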
Settings: growth OD
[1] = S. cerevisiae deletion strains, locus YHR030C, strain SLT2, active compounds read low
[2] = S. cerevisiae deletion strains, locus YJL095W, strain BCK1, active compounds read low
[3] = S. cerevisiae deletion strains, locus YHR079C, strain IRE1, active compounds read low
[4] = S. cerevisiae deletion strains, locus YJR066W, strain TOR1, active compounds read low
[5] = S. cerevisiae deletion strains, locus YLR113W, strain HOG1, active compounds read low
[6] = S. cerevisiae deletion strains, locus YNL183C, strain NPR1, active compounds read low
[7] = S. cerevisiae deletion strains, locus YOR231W, strain MKK1, active compounds read low
[8] = S. cerevisiae deletion strains, locus YPL256C, strain CLN2, active compounds read low

Measured: normalized growth

CCCCOC(=O)c1ccccc1C(=O)OCc1ccccc1
inactive: S. cerevisiae deletion strains, locus YAL013W, strain DEP1, active compounds read low 0.988 | S. cerevisiae deletion strains, locus YBR021W, strain FUR4, active compounds read low 0.965 | S. cerevisiae deletion strains, locus YBR229C, strain ROT2, active compounds read low 0.987 | S. cerevisiae deletion strains, locus YCL029C, strain bik1, active compounds read low 0.957 | S. cerevisiae deletion strains, locus YDL035C, strain GPR1, active compounds read low 0.956 | S. cerevisiae deletion strains, locus YDL074C, strain BRE1, active compounds read low 0.971 | S. cerevisiae deletion strains, locus YDL101C, strain DUN1, active compounds read low 0.99 | S. cerevisiae deletion strains, locus YDL134C, strain PPH21, active compounds read low 0.986 | S. cerevisiae deletion strains, locus YDL185W, strain tfp1, active compounds read low 0.961 | S. cerevisiae deletion strains, locus YDL192W, strain arf1, active compounds read low 0.972 | S. cerevisiae deletion strains, locus YDR101C, strain arx1, active compounds read low 0.971 | S. cerevisiae deletion strains, locus YDR150W, strain NUM1, active compounds read low 0.947 | S. cerevisiae deletion strains, locus YDR162C, strain NBP2, active compounds read low 0.975 | S. cerevisiae deletion strains, locus YDR318W, strain mcm21, active compounds read low 0.967 | S. cerevisiae deletion strains, locus YDR388W, active compounds read low 0.95 | S. cerevisiae deletion strains, locus YDR502C, strain sam2, active compounds read low 0.966 | S. cerevisiae deletion strains, locus YEL061C, strain CIN8, active compounds read low 0.989 | S. cerevisiae deletion strains, locus YER110C, active compounds read low 0.968 | S. cerevisiae deletion strains, locus YER155C, strain BEM2, active compounds read low 0.968 | S. cerevisiae deletion strains, locus YER167W, strain BCK2, active compounds read low 0.983 | S. cerevisiae deletion strains, locus YGL078C, strain dbp3, active compounds read low 0.968 | S. cerevisiae deletion strains, locus YGL086W, strain mad1, active compounds read low 0.975 | S. cerevisiae deletion strains, locus YGL248W, strain PDE1, active compounds read low 0.993 | S. cerevisiae deletion strains, locus YGR078C, strain PAC10, active compounds read low 0.97 | S. cerevisiae deletion strains, locus YGR135W, strain pre9, active compounds read low 0.972 | S. cerevisiae deletion strains, locus YGR229C, strain SMI1, active compounds read low 0.895 | S. cerevisiae deletion strains, locus YGR252W, strain gcn5, active compounds read low 0.994 | [1] 0.981 | S. cerevisiae deletion strains, locus YHR079C, strain IRE1 (second series), active compounds read low 0.966 | S. cerevisiae deletion strains, locus YHR094C, strain hxt1, active compounds read low 0.965 | S. cerevisiae deletion strains, locus YHR129C, strain ARP1, active compounds read low 0.983 | S. cerevisiae deletion strains, locus YHR200W, strain rpn10, active compounds read low 0.978 | S. cerevisiae deletion strains, locus YIL066C, strain RNR3, active compounds read low 0.929 | S. cerevisiae deletion strains, locus YIL073C, strain SPO22, active compounds read low 0.821 | S. cerevisiae deletion strains, locus YIL125W, strain kgd1, active compounds read low 0.978 | S. cerevisiae deletion strains, locus YIR030C, strain dcg1, active compounds read low 0.965 | [2] 0.994 | S. cerevisiae deletion strains, locus YJL134W, strain LCB3, active compounds read low 0.968 | S. cerevisiae deletion strains, locus YJL168C, strain set2, active compounds read low 0.974 | S. cerevisiae deletion strains, locus YJL187C, strain SWE1 (second series), active compounds read low 0.971 | S. cerevisiae deletion strains, locus YJR043C, strain POL32, active compounds read low 0.989 | S. cerevisiae deletion strains, locus YJR075W, strain HOC1, active compounds read low 0.98 | S. cerevisiae deletion strains, locus YKL009W, strain mrt4, active compounds read low 0.94 | S. cerevisiae deletion strains, locus YKL068W, active compounds read low 0.964 | S. cerevisiae deletion strains, locus YKL085W, strain MDH1 (second series), active compounds read low 0.973 | S. cerevisiae deletion strains, locus YKL085W, strain MDH1, active compounds read low 0.973 | S. cerevisiae deletion strains, locus YKL190W, strain CNB1, active compounds read low 0.979 | S. cerevisiae deletion strains, locus YKR001C, strain vps1, active compounds read low 0.959 | S. cerevisiae deletion strains, locus YLR039C, strain RIC1, active compounds read low 0.934 | S. cerevisiae deletion strains, locus YLR058C, strain SHM2, active compounds read low 0.974 | S. cerevisiae deletion strains, locus YLR102C, strain apc9, active compounds read low 0.971 | S. cerevisiae deletion strains, locus YLR262C, strain YPT6, active compounds read low 0.858 | S. cerevisiae deletion strains, locus YLR268W, strain sec22, active compounds read low 0.968 | S. cerevisiae deletion strains, locus YLR330W, strain CHS5, active compounds read low 0.987 | S. cerevisiae deletion strains, locus YLR342W, strain FKS1 (second series), active compounds read low 0.952 | S. cerevisiae deletion strains, locus YLR371W, strain rom2, active compounds read low 0.97 | S. cerevisiae deletion strains, locus YLR418C, strain cdc73, active compounds read low 0.976 | S. cerevisiae deletion strains, locus YML016C, strain PPZ1, active compounds read low 0.996 | S. cerevisiae deletion strains, locus YML032C, strain rad52, active compounds read low 0.964 | S. cerevisiae deletion strains, locus YML124C, strain tub3, active compounds read low 0.956 | S. cerevisiae deletion strains, locus YMR078C, strain ctf18, active compounds read low 0.957 | S. cerevisiae deletion strains, locus YMR223W, strain ubp8, active compounds read low 0.957 | S. cerevisiae deletion strains, locus YMR263W, strain SAP30, active compounds read low 0.973 | S. cerevisiae deletion strains, locus YMR307W, strain GAS1, active compounds read low 0.718 | S. cerevisiae deletion strains, locus YNL067W, strain RPL9B, active compounds read low 0.979 | S. cerevisiae deletion strains, locus YNL128W, strain TEP1, active compounds read low 0.985 | S. cerevisiae deletion strains, locus YNL153C, strain GIM3, active compounds read low 0.981 | S. cerevisiae deletion strains, locus YNL233W, strain BNI4, active compounds read low 0.998 | S. cerevisiae deletion strains, locus YNL250W, strain rad50, active compounds read low 0.968 | S. cerevisiae deletion strains, locus YNL271C, strain bni1, active compounds read low 0.973 | S. cerevisiae deletion strains, locus YNL298W, strain CLA4, active compounds read low 0.949 | S. cerevisiae deletion strains, locus YNL307C, strain MCK1, active compounds read low 0.915 | S. cerevisiae deletion strains, locus YNL322C, strain KRE1, active compounds read low 0.981 | S. cerevisiae deletion strains, locus YNR052C, strain pop2, active compounds read low 0.964 | S. cerevisiae deletion strains, locus YOL006C, strain TOP1, active compounds read low 0.838 | S. cerevisiae deletion strains, locus YOL012C, strain htz1 0.742 | S. cerevisiae deletion strains, locus YOL147C, strain pex11, active compounds read low 0.964 | S. cerevisiae deletion strains, locus YOR061W, strain CKA2, active compounds read low 0.984 | S. cerevisiae deletion strains, locus YOR069W, strain VPS5, active compounds read low 0.982 | S. cerevisiae deletion strains, locus YOR136W, strain idh2, active compounds read low 0.972 | S. cerevisiae deletion strains, locus YOR144C, strain elg1, active compounds read low 0.962 | S. cerevisiae deletion strains, locus YOR184W, strain ser1, active compounds read low 0.931 | S. cerevisiae deletion strains, locus YOR316C, strain cot1, active compounds read low 0.972 | S. cerevisiae deletion strains, locus YPL055C, strain LGE1, active compounds read low 0.957 | S. cerevisiae deletion strains, locus YPL241C, strain CIN2, active compounds read low 0.979 | S. cerevisiae deletion strains, locus YPR119W, strain clb2, active compounds read low 0.955 | S. cerevisiae deletion strains, locus YPR141C, strain kar3, active compounds read low 0.959 | S. cerevisiae deletion strains, locus YPR163C, strain tif3, active compounds read low 0.963 | S. cerevisiae deletion strains, locus YPR167C, strain met16, active compounds read low 0.98 | S. cerevisiae deletion strains, strain wtn01, active compounds read low 0.96 | S. cerevisiae strains, strain wild type, active compounds read low 0.981

CCCC[C@@H](CC)COC(=O)c1ccccc1O
inactive: [1] 0.979 | [3] 0.99 | [2] 1.02 | [4] 0.938 | [5] 0.974 | [6] 0.958 | [7] 0.984 | [8] 0.994

CCCCCCCCCCOc1cc2c(=O)c(C(=O)OCC)c[nH]c2cc1OCC
inactive: [1] 1 | [3] 0.989 | [2] 0.978 | [4] 0.962 | [5] 0.942 | [6] 0.971 | [7] 0.977 | [8] 0.993
